Screening results (PubChem BioAssay)
HSP90 inh – inhibitors of HSP90 luciferase refolding in rabbit reticulocyte lysate; luciferase refolding luminescence, 3 h; inhibition, % at 5.6 µM; 290,000 compounds, 0.91% hits;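 active = inhibition above the screen-wide mean plus 3 SD, computed separately per campaign, cut at about 16% in these data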;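 also: 0% = DMSO wells and 100% = 60 µM geldanamycin wells; inhibitors lower the luminescence because luciferase stays unfolded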
HSF1 inh – HSF1 inhibition; NIH3T3-HGL HSE-luciferase, MG132-induced, luminescence 8 h; hits give low values; activity change, negative = inhibition, % at 7.5 µM (by protocol); 300,000 compounds, 0.77% hits;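 active = more than half of replicate wells show activity change below -50%, luminescence cut by over half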;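 also: luciferase reports HSF-1 transcriptional activity via heat shock element; 0% = median of DMSO wells and -100% = zero luminescence signal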
EBV LMP1 NFkB – inhibitors of Epstein-Barr LMP1-induced NF-kappaB reporter; 350,000 compounds, 0.69% hits; inhibition, % at 12.5 µM; LMP1-induced NF-kappaB luciferase reporter cells, luminescence; in the data active = inhibition above about 41%;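 also: 0% = neutral control wells and 100% = reference inhibitor control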
TROY NFkB inh – inhibitors of TROY-dependent NF-kB signaling | Q293 LMP1-TROYcd NF-kB luciferase reporter, 4 h | inhibition, % at 10 µM | 360,000 compounds, 0.98% hits | AID 1347056;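 active = compounds whose plate-normalised and pattern-corrected inhibition of the luciferase reporter signal at the single screening dose is 50% or more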
TWEAK Fn14 block – TWEAK-Fn14 signaling inhibition; TWEAK-stimulated Fn14 reporter cells, luciferase luminescence, 8 h; inhibition, % at 10 µM; 360,000 compounds, 2% hits; in the data active = inhibition above about 50%
HSF1 activator – increases HSF-1 driven luciferase reporter signal; activation, % at 9 µM; 300,000 compounds, 1.7% hits; NIH3T3-HGL HSF-1 luciferase reporter, MG132, 8 h; 100% = twice DMSO control signal;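 active = mean replicate activation of at least 50% with a set share of replicates each reaching 50%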;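 also: 0% = median of the neutral control wells and 100% = twice that signal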
* hit, by the source's call; / = no result given. An excerpt weighted towards active compounds, which were near 4.7% of everything screened.

SMILES	HSP90 inh	HSF1 inh	EBV LMP1 NFkB	TROY NFkB inh	TWEAK Fn14 block	HSF1 activator
Cc1cc(N(C)C)ccc1N=Nc1ccc(N)cc1	/	19	-13	-56	28	49
COc1ccc(CCNC(=O)c2cc(COc3c(F)cccc3F)on2)c(OC)c1	4	8	-20	-20	-55	17
CCOc1ccc(C(=O)Nc2cccc(C)n2)cc1	8	17	17	15	63*	43
CCN(CC)S(=O)(=O)c1cccc(C(=O)Nc2nc3cc4c(cc3s2)OCCO4)c1	-1	5	4	61*	95*	-10
O=C1c2ccc3c4c(ccc(c24)C(=O)N1NC(=O)C(F)(F)F)CC3	-1	-11	-5	-3	9	-4
Cc1ccc(S(=O)(=O)N2C[C@H]3C(=O)C[C@@H](c4ccccc4)N(S(=O)(=O)c4ccc(C)cc4)[C@H]3C[C@H]2c2ccccc2F)cc1	/	/	/	-12	-1	/
COc1cccc2c1OC1(C)CC2NC(=O)N1c1cccc(C(=O)Nc2ccc3c(c2)OCCO3)c1 (stereo not given)	2	-26	8	31	83*	-25
CCOC(=O)c1cc2sccc2n1CC(=O)N1CCCc2ccccc21	6	7	0	-2	-3	15
Cc1ccc(C(O)c2ncc(-c3cccc4ccccc34)[nH]2)c(C)c1 (stereo not given)	/	/	/	5	13	/
Oc1ccccc1C=NNc1nc2ccccc2s1	/	/	-8	0	57*	/
O=C(OCCC12CC3CC(CC(C3)C1)C2)c1ccc(NCc2cc(O)ccc2O)cc1	/	/	-25	-3	98*	/
CC(C)CNS(=O)(=O)c1cc(C(=O)OCC(=O)c2ccc3c(c2)OCCO3)c(Cl)cc1Cl	0	21	5	47	-9	69*
O=C(NC(=S)N1CCN(c2c(Cl)cccc2[N+](=O)[O-])CC1)c1cccs1	5	-95*	1	/	-8	-95
C[C@@H]1CN([C@H](C)CO)C(=O)c2cc(C#CC3CC3)cnc2O[C@H]1CN(C)S(C)(=O)=O	/	/	1	-3	-29	/
Cc1ccc(C(=O)NCCn2cc(SCC(=O)Nc3nnc(C)s3)c3ccccc32)cc1	50*	-47	-14	77*	91*	-53
Cc1ccc(C(=O)N/N=C\c2ccc([N+](=O)[O-])s2)cn1	0	-4	1	-5	20	-6
COc1cccc(-c2csc(NC(=O)Nc3ccccc3)n2)c1	4	-60*	6	58*	86*	-70
CC(C)[C@@H](N)C(=O)NC[C@H]1O[C@@H](n2cnc3c(=O)[nH]c(N)nc32)[C@H](O)[C@@H]1O	/	/	/	-6	7	/
O=C(Nc1cccc(C(=O)Nc2cccc(Br)c2)c1)c1ccccc1	1	10	-2	-6	-9	7
CN1CCN(C(=O)c2ccc(Cn3cc(Cl)cn3)o2)CC1	7	15	-3	-12	4	64*
COc1cc(CN2C(=O)C(C)ON=C2c2ccccc2F)cc(OC)c1 (stereo not given)	/	/	/	-1	-5	/
Cc1cc(=O)[nH]c(-c2ccccc2)n1	2	-4	-8	-11	-6	6
S=C(Nc1ccccc1)Nc1ccc(Cl)cc1Cl	-2	-4	-11	-14	-36	1
CC(C)Oc1ccc(C(=O)O)c(C(=O)O)c1	5	2	6	-2	15	-4
CCOC(=O)c1c(C)[nH]c(C(=O)N/N=C/c2ccc(Br)cc2)c1C	2	-18	-3	41	55*	-28
SMILES	HSP90 inh	HSF1 inh	EBV LMP1 NFkB	TROY NFkB inh	TWEAK Fn14 block	HSF1 activator
COc1nc(-c2ccccc2)ccc1-c1noc(COc2ccccc2)n1	-3	-68*	11	-24	-11	-74
C#CCN(C[C@@H]1[C@@H](OC(=O)NCc2ccco2)[C@@H](OC(=O)NCc2ccco2)CN(C(=O)OC(C)C)N1C(=O)OC(C)C)S(=O)(=O)c1ccc(C)cc1	/	/	-19	16	13	/
COc1ccc(OC(=O)COc2cc(C)ccc2C)cc1	-2	-3	-19	1	-15	16
CCOc1ccc(OCCn2nnc3ccccc3c2=O)cc1	-3	46	-29	-41	1	83*
Cc1ccc(NC(=S)NCCSc2ccc(Cl)cc2)cc1	4	0	-9	10	-11	9
Cc1cc(/C=C2\SC(=S)N(Cc3ccco3)C2=O)c(C)n1-c1cccnc1	0	4	-19	0	34	9
O=C(/C=C/c1ccc(Br)cc1)NC(=O)c1ccccc1O	-2	127	-26	31	22	161*
